Activity calls are given as the source filed them.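 How the source made its calls, unless noted: active means NADPH fluorescence slope more negative than the mean of all samples by about 3 SD, 99.7% confidence; inactive means the rest.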
Legend:
[1] = inhibitors of TNFa-induced NFkB p65 translocation, primary screen, imaging, HUVEC, MLSMR starter and 10KST1 sets (AID 438;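 active means inhibition above 20% together with a positive visual image hit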;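 further: compound added about 3h40 before a 20 min TNFalpha stimulation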;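 on inhibition: signal is the nuclear over cytoplasmic p65 intensity ratio per well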); conditions: HUVEC TNFa-induced p65 nuclear translocation; cell count: measured here: nuclei count (cytotoxicity indicator), at 2.08 µM; inhibition: at 2 µM, stronger effect = higher value, 0% TNFa-plus-vehicle, 100% no-TNFa wells
[2] = reduction of polyQ htt aggregates in cells – imaging, exon1htt(103Q)mCFP cells, high-content imaging, primary screen (AID 483;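 active means visual image review flags a hit and inhibition of aggregation exceeds 20%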;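 further: compound exposure lasted 3 days before fixation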;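 on nuclei count: percent of the per-plate median nuclei count of sample wells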); conditions: exon1htt(103Q)mCFP cell line, aggregate imaging, at 2 µM; inhibition of aggregation: stronger effect = higher value; nuclei count: measured here: cell count, toxicity
[3] = endothelial E-selectin expression blockers – imaging, HUVEC, immunofluorescence, MLSMR starter and 10KST1 sets, primary screen (AID 487;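 active means visually confirmed hit in the image check and inhibition above 20%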;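 on inhibition: signal is fraction of cell area covered by stained E-selectin grains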;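 on nuclei count: 100% = median nuclei count of all wells on the same plate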); conditions: HUVEC TNFalpha-induced E-selectin immunofluorescence imaging, at 2 µM; inhibition: stronger effect = higher value; nuclei count: measured here: cell number, toxicity
[4] = molecular target: Voltage-gated potassium channel subunit beta-2 (Rattus norvegicus) (UniProt P62483); assay: inhibitors of rat Kvbeta2 reductase activity – biochemical, NADPH fluorescence, primary screen (AID 622;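 active means fluorescence slope higher than the sample average by over 3 SD, cut at about -0.22 in these data, passing the limit was not always enough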;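 further: slope of raw intensity against log time taken from 70 to 1610 s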); conditions: recombinant KvBeta, 4-cyanobenzaldehyde reduction, at 10 µM, stronger effect = higher value
Sequence of Voltage-gated potassium channel subunit beta-2 (Rattus norvegicus) (P62483 whole entry, looked up): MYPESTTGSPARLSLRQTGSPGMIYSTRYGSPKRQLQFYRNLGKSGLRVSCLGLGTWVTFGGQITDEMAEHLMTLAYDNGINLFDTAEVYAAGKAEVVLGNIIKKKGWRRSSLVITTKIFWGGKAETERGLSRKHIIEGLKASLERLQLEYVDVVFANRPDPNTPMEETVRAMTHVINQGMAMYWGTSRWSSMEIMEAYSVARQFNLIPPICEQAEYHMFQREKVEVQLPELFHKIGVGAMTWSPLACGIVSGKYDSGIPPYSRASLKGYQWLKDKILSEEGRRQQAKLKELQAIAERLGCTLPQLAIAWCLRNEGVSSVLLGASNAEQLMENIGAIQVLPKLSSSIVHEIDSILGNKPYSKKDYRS

[5] = molecular target: Voltage-gated potassium channel subunit beta-2 (Rattus norvegicus) (UniProt P62483); assay: enhancers of rat Kvbeta2 NADPH turnover – biochemical, NADPH fluorescence, primary screen (AID 623); conditions: Recombinant KvBeta, NADPH fluorescence decrease slope, 10 min; at 10 µM; stronger effect = lower value;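 further: fluorescence intensity change per second fitted from 20 to 320 s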
[6] = molecular target: Alpha-2C adrenergic receptor (Homo sapiens) (UniProt P18825); assay: compounds altering alpha2C-coupled GIRK flux – cell-based, HEK293 alpha2C/GIRK1/2, thallium flux, primary screen (AID 624;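 active means fluorescence slope after compound addition differing from the mean of all screened samples at 99.7% confidence, in either direction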;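 further: slope of fluorescence ratio to pre-addition baseline per second over 15 to 24 s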); conditions: thallium flux BTC fluorescence, at 10 µM, actives lie on both sides
Sequence of Alpha-2C adrenergic receptor (Homo sapiens) (P18825 whole entry, looked up): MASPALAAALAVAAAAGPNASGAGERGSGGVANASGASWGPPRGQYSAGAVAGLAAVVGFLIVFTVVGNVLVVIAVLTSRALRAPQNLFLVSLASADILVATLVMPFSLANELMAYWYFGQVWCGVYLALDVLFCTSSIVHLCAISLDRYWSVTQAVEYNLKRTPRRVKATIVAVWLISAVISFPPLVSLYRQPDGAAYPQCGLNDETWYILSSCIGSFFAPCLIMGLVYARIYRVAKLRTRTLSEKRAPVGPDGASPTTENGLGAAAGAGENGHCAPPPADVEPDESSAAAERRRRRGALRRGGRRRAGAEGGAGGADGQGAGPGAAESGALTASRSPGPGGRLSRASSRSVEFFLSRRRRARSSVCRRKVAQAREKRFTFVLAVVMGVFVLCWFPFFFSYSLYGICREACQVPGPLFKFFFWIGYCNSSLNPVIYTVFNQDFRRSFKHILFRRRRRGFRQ

[7] = blockers of RIG-like receptor reporter activation – cell-based, Sendai virus stimulus, luciferase, 10K MLSCN set, TLR/RLR signaling modifier project, primary screen (AID 602276;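 active means inhibition at or above 50% at 10 µM; inactive means inhibition below 50%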;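 further: firefly luciferase from ISG56 promoter only with Renilla not read in this screen; 0% = Sendai virus plus DMSO and 100% = medium plus DMSO without virus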); conditions: HEK293 RL24 IRF3 luciferase reporter, at 10 µM, stronger effect = higher value
[8] = TLR3 IRF3 reporter activation blockers – cell-based, poly I:C stimulus, luciferase, 10K MLSCN set, primary screen (AID 602277;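 active means inhibition of the reporter signal at or above 50%; inactive means inhibition below 50%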); conditions: HEK293-TLR3 RL24 IRF3 luciferase reporter, at 10 µM, stronger effect = higher value

Compound | cell count [1] | inhibition [1] | inhibition of aggregation [2] | nuclei count [2] [%] | inhibition [3] | nuclei count [3] [%] | fluorescence slope [4] | NADPH fluorescence slope [5] | slope [6] | inhibition [7] | inhibition [8]
O=C(CN1C(=O)CCSc2ccccc21)Nc1ccccc1 | 854 | -4.1% (inactive) | -19.8% (inactive) | 105 | -140% (inactive) | 113 | -0.447 (inactive) | -0.000395 (inactive) | 0.00731 (inactive) | -3.3% (inactive) | 7.46% (inactive)
COC(=O)C(O)(CC(=O)c1ccc(OC)cc1)C(F)(F)F (stereo not drawn) | 778 | -12.8% (inactive) | 4.5% (inactive) | 100 | 36% (inactive) | 99.4 | -0.507 (inactive) | -1.8e-05 (inactive) | 0.0048 (inactive) | 9.29% (inactive) | 9.82% (inactive)
CCOc1ccccc1OCC(=O)Nc1nnc(COC)s1 | 437 | 2.9% (inactive) | -3.9% (inactive) | 106 | 56.9% (inactive) | 115 | -0.59 (inactive) | -3.4e-05 (inactive) | 0.00402 (inactive) | -15.3% (inactive) | -12.6% (inactive)
CCOc1cc(C2C3=C(CCCC3=O)N(C)C3=C2C(=O)CCC3)cc(Cl)c1O | 413 | 12.5% (inactive) | -3.2% (inactive) | 94.1 | -17.1% (inactive) | 112 | -0.43 (inactive) | 5.6e-06 (inactive) | 0.00638 (inactive) | 4.36% (inactive) | 26.6% (inactive)
FC(F)(F)c1cccc(N2CCN(Cc3cccnc3)CC2)c1 | 447 | -3.8% (inactive) | -15.1% (inactive) | 109 | -57.5% (inactive) | 127 | -0.505 (inactive) | -6.8e-05 (inactive) | 0.00521 (inactive) | 17.4% (inactive) | 12.1% (inactive)
CCCc1cc(=O)[nH]c(SCc2ccccc2)n1 | 651 | 6.7% (inactive) | -3.9% (inactive) | 99.8 | -110% (inactive) | 101 | -0.6 (inactive) | -1.1e-07 (inactive) | 0.00614 (inactive) | 9.4% (inactive) | 30% (inactive)
C=CCc1c(C)nc(SC)nc1Nc1ccc(C(=O)O)cc1 | 497 | 7.2% (inactive) | 7.3% (inactive) | 106 | -41.5% (inactive) | 118 | -0.488 (inactive) | -3.9e-05 (inactive) | 0.00683 (inactive) | 4.8% (inactive) | 21.7% (inactive)
CC(C)OC(=O)CCCCCN1C(=O)CSC1=S | 448 | -9.2% (inactive) | -5.3% (inactive) | 80.5 | -93.7% (inactive) | 114 | -0.539 (inactive) | -1.3e-05 (inactive) | 0.00459 (inactive) | 1.67% (inactive) | -4.31% (inactive)
O=C(COc1ccc(Cl)cc1)NCc1nnc(SCC(=O)Nc2ccc3c(c2)OCCO3)o1 | 375 | 0% (inactive) | 4.2% (inactive) | 99.9 | -9.1% (inactive) | 119 | -0.359 (inactive) | -3.4e-06 (inactive) | 0.00522 (inactive) | -4.54% (inactive) | -2.34% (inactive)
Cc1ccccc1-n1c(Cn2c(=O)sc3ccccc32)nnc1SCC(=O)N1CCCC1 | 652 | 8.7% (inactive) | 13.1% (inactive) | 112 | -36.1% (inactive) | 120 | -0.547 (inactive) | -3.9e-05 (inactive) | 0.00766 (inactive) | 12.7% (inactive) | 10.7% (inactive)
CCOc1ccc(N2C(N)=NC(N)=NC2(C)C)cc1 | 401 | 2.5% (inactive) | 5.2% (inactive) | 103 | -19.5% (inactive) | 105 | -0.644 (inactive) | 5.9e-05 (inactive) | 0.00717 (inactive) | 11.2% (inactive) | 26.1% (inactive)
CN(C)c1oc(-c2ccccc2F)nc1C#N | 576 | 5.5% (inactive) | 10.1% (inactive) | 104 | -56.7% (inactive) | 111 | -0.355 (inactive) | -1.3e-05 (inactive) | 0.00727 (inactive) | -3.37% (inactive) | -12.5% (inactive)
O=C1CCCc2nc(N3CCCCC3)sc21 | 629 | -15.2% (inactive) | -20.4% (inactive) | 108 | -13.1% (inactive) | 86.9 | -0.424 (inactive) | -4.5e-05 (inactive) | 0.00423 (inactive) | -57.2% (inactive) | -85.2% (inactive)
Cc1cc(Cl)c(S(=O)(=O)Nc2ccc3c(c2)OCCO3)cc1OCC(N)=O | 526 | 1.8% (inactive) | -7.1% (inactive) | 106 | -79.1% (inactive) | 113 | -0.516 (inactive) | 1.1e-05 (inactive) | 0.00485 (inactive) | 32.8% (inactive) | 30.7% (inactive)
Cn1c(=O)c2c(nc(CN3CCOCC3)n2CC(O)CO)n(C)c1=O (stereo not drawn) | 474 | 44.4% (active) | 19.2% (inactive) | 103 | 10.6% (inactive) | 110 | -0.427 (inactive) | -2.2e-05 (inactive) | 0.00587 (inactive) | 14.2% (inactive) | 23.9% (inactive)
CC1CN=C(N(C(=O)Nc2ccccc2)c2ccc(S(=O)(=O)N3CCOCC3)cc2)S1 (stereo not drawn) | 476 | -4.8% (inactive) | 11.9% (inactive) | 95.4 | -38.9% (inactive) | 112 | -0.356 (inactive) | -5.2e-05 (inactive) | 0.00838 (inactive) | 3.57% (inactive) | 6.41% (inactive)
CC1CCCCC1NC(=O)Cn1nnc(-c2ccc(Cl)cc2)n1 (stereo not drawn) | 447 | 1.9% (inactive) | -8.6% (inactive) | 92.4 | -27.6% (inactive) | 99.4 | -0.578 (inactive) | -2.2e-05 (inactive) | 0.00728 (inactive) | -4.91% (inactive) | -12% (inactive)
CCCc1cc(C(=O)Nc2ccccc2SC)no1 | 849 | 5.8% (inactive) | -12.6% (inactive) | 108 | -35.7% (inactive) | 121 | -0.597 (inactive) | -2.4e-05 (inactive) | 0.00474 (inactive) | -22% (inactive) | -51.6% (inactive)
Nc1nc(-c2ccc(Cl)cc2)nn1C(=O)c1cccnc1 | 293 | 4.2% (inactive) | -4.2% (inactive) | 96.8 | 40.8% (inactive) | 105 | -0.397 (inactive) | 6.7e-06 (inactive) | 0.00507 (inactive) | -0.966% (inactive) | -2.82% (inactive)
Cc1cc(NC(=O)Cc2cn3ccsc3n2)n(-c2ccccc2)n1 | 823 | -16.9% (inactive) | -16.8% (inactive) | 104 | -23.9% (inactive) | 106 | -0.308 (inactive) | -1.7e-07 (inactive) | 0.00558 (inactive) | 5.91% (inactive) | 5.15% (inactive)
CN(C)c1ccc(CNn2cnnc2)cc1 | 499 | 4.4% (inactive) | 3.2% (inactive) | 68.8 | -50.6% (inactive) | 102 | -0.369 (inactive) | 1.6e-05 (inactive) | 0.00382 (inactive) | 5.14% (inactive) | 16.1% (inactive)
C=C(C)Cn1c(N2CC(C)CC(C)C2)nc2c1c(=O)[nH]c(=O)n2C (stereo not drawn) | 616 | -8% (inactive) | -2.3% (inactive) | 104 | -8.5% (inactive) | 108 | -0.421 (inactive) | -1.7e-05 (inactive) | 0.00499 (inactive) | 12.7% (inactive) | 41.2% (inactive)
O=C1CC(c2ccccc2)Cc2nc(N3CCc4ccccc43)ncc21 (stereo not drawn) | 403 | 1.2% (inactive) | -14.1% (inactive) | 95.7 | -134% (inactive) | 183 | -0.0564 (inactive) | -1.7e-05 (inactive) | 0.00498 (inactive) | 9.74% (inactive) | 2.35% (inactive)
CCOC(=O)N1CCN(c2c(N3CCN(c4ccccc4OC)CC3)c(=O)c2=O)CC1 | 651 | -2.3% (inactive) | 18.3% (inactive) | 109 | -66.1% (inactive) | 129 | -0.532 (inactive) | -2.1e-05 (inactive) | 0.0077 (inactive) | 3.99% (inactive) | 15% (inactive)
CCOc1cccc(/C(O)=C2/C(=O)C(=O)N(CCN3CCOCC3)C2c2cccnc2)c1 (stereo not drawn) | 733 | -1.1% (inactive) | -4.6% (inactive) | 104 | -18.1% (inactive) | 97.6 | -0.421 (inactive) | -5e-05 (inactive) | 0.00281 (inactive) | 14.8% (inactive) | 28.3% (inactive)
COc1cccc(-c2cc(C(=O)N3CCCCCC3)no2)c1 | 519 | -11.6% (inactive) | -8.6% (inactive) | 82.4 | -44.3% (inactive) | 116 | -0.522 (inactive) | -3.5e-05 (inactive) | 0.00692 (inactive) | -24.6% (inactive) | -141% (inactive)
CN(C)c1ccc(-c2nn3c(-c4ccc(Cl)cc4Cl)nnc3s2)cc1 | 321 | 2.6% (inactive) | -10.5% (inactive) | 98.2 | 42.5% (inactive) | 96.6 | -0.552 (inactive) | -3.3e-05 (inactive) | 0.00528 (inactive) | -25.6% (inactive) | 55.1% (active)
Cn1c(=O)c2[nH]c(NCC3CCCO3)nc2n(-c2ccccc2)c1=O (stereo not drawn) | 359 | -0.4% (inactive) | -11.4% (inactive) | 108 | -80% (inactive) | 116 | -0.407 (inactive) | -7.1e-05 (inactive) | 0.00463 (inactive) | 14% (inactive) | 32.3% (inactive)

From PubChem BioAssay
